According to PubChem BioAssay AID1159580 (chemical genetic matrix, 2015):
The campaign covered roughly 5,500 compounds. About 2,000 (36%) were called active. Inconclusive results (about 18%) are left out. Rule as the data show it: active = normalized growth mostly below about 0.91 (no sharp cut-off); inconclusive = no clear call, values can overlap the other calls; inactive = mostly above about 0.92. The list shows a part of the results.

Test: chemical genetic growth profiling, strain panel (AID 1159580);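 also: tested at 20 µM; growth read once vehicle control cultures reached saturation at 30 °C; 1 = growth at the plate median or of vehicle wells; lower values mean less growth of the strain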
Settings: S. cerevisiae deletion strains, growth OD
[1] = locus YHR030C, strain SLT2, hits give low values
[2] = locus YHR079C, strain IRE1, hits give low values
[3] = locus YJL095W, strain BCK1, hits give low values
[4] = locus YJR066W, strain TOR1, hits give low values
[5] = locus YLR113W, strain HOG1, hits give low values
[6] = locus YNL183C, strain NPR1, hits give low values
[7] = locus YOR231W, strain MKK1, hits give low values
[8] = locus YPL256C, strain CLN2, hits give low values

Measured: normalized growth

CN1C[C@H](C(=O)N[C@]2(C)C[C@@]3(O)C4CCCN4C(=O)[C@H](Cc4ccccc4)N3C2=O)C=C2c3cccc4[nH]cc(c34)C[C@H]21 (stereo partly drawn)
inactive: [1] 0.986 | [2] 0.994 | [3] 0.958 | [4] 0.945 | [5] 1 | [6] 0.944 | [7] 0.997 | [8] 0.981

Cc1ccc(C)n1-c1ccc(/C=C2/C(=O)Nc3ccccc32)cc1
active: [1] 0.662 | [5] 0.837 | [8] 0.855
inactive: locus YAR019C, strain CDC15, hits give low values 0.957 | locus YBL105C, strain PKC1, hits give low values 0.973 | locus YBR135W, strain CKS1, hits give low values 0.975 | locus YBR136W, strain MEC1, hits give low values 0.972 | locus YBR160W, strain CDC28, hits give low values 0.962 | locus YDL017W, strain CDC7, hits give low values 0.971 | locus YDL028C, strain MPS1, hits give low values 0.964 | locus YDL101C, strain DUN1, hits give low values 0.979 | locus YDL108W, strain KIN28, hits give low values 0.968 | locus YDL132W, strain cdc53, hits give low values 0.974 | locus YDL214C, strain PRR2, hits give low values 0.91 | locus YDR052C, strain DBF4, hits give low values 0.986 | locus YDR054C, strain cdc34, hits give low values 0.983 | locus YDR226W, strain ADK1, hits give low values 0.968 | locus YDR477W, strain SNF1, hits give low values 0.931 | locus YER123W, strain YCK3, hits give low values 0.903 | locus YER133W, strain GLC7, hits give low values 0.932 | locus YFL009W, strain cdc4, hits give low values 0.947 | locus YFL029C, strain CAK1, hits give low values 0.957 | locus YFR003C, strain YPI1, hits give low values 0.981 | locus YFR019W, strain FAB1, hits give low values 0.948 | locus YFR028C, strain CDC14, hits give low values 0.976 | locus YGR040W, strain KSS1, hits give low values 0.945 | locus YGR052W, strain FMP48, hits give low values 0.925 | locus YGR092W, strain DBF2, hits give low values 0.839 | [2] 0.832 | locus YHR082C, strain KSP1, hits give low values 0.907 | locus YHR205W, strain SCH9, hits give low values 0.857 | locus YIL147C, strain SLN1, hits give low values 0.97 | [3] 0.878 | locus YJL128C, strain PBS2, hits give low values 0.973 | locus YJL157C, strain FAR1, hits give low values 0.923 | locus YJR016C, strain ILV3, hits give low values 0.972 | locus YJR066W, strain TOR1 (second series), hits give low values 0.912 | [4] 0.794 | locus YKL048C, strain ELM1, hits give low values 0.963 | locus YKL067W, strain YNK1, hits give low values 0.887 | locus YKL101W, strain HSL1, hits give low values 0.939 | locus YKL193C, strain SDS22, hits give low values 0.979 | locus YKL203C, strain TOR2, hits give low values 1.02 | locus YLR133W, strain CKI1, hits give low values 0.926 | locus YLR403W, strain SFP1, hits give low values 0.925 | locus YML070W, strain DAK1, hits give low values 0.916 | locus YMR001C, strain CDC5, hits give low values 0.97 | locus YMR205C, strain PFK2 (second series), hits give low values 0.932 | locus YMR277W, strain FCP1, hits give low values 0.957 | locus YNL006W, strain LST8, hits give low values 0.976 | locus YNL020C, strain ARK1, hits give low values 0.936 | locus YNL161W, strain CBK1, hits give low values 0.975 | [6] 0.936 | locus YNL207W, strain RIO2, hits give low values 0.974 | locus YNL222W, strain SSU72, hits give low values 0.978 | locus YNL307C, strain MCK1 (second series), hits give low values 0.947 | locus YOL078W, strain AVO1, hits give low values 0.972 | locus YOL136C, strain PFK27, hits give low values 0.9 | locus YOR061W, strain CKA2, hits give low values 0.932 | locus YOR119C, strain RIO1, hits give low values 0.942 | [7] 0.863 | locus YOR329C, strain SCD5, hits give low values 0.977 | locus YPL031C, strain PHO85, hits give low values 0.931 | locus YPL153C, strain RAD53, hits give low values 0.92 | locus YPL204W, strain HRR25, hits give low values 0.935 | locus YPL209C, strain IPL1, hits give low values 0.977 | locus YPR025C, strain CCL1, hits give low values 0.971 | locus YPR106W, strain ISR1, hits give low values 0.968 | locus YPR111W, strain DBF20, hits give low values 0.958 | strain NNK1, hits give low values 0.959 | strain TSCII, hits give low values 0.967

COc1cc(OC)c(/C=C2/C(=O)Nc3ccccc32)c(OC)c1
inactive: locus YAL013W, strain DEP1, hits give low values 1.01 | locus YAL040C, strain CLN3, hits give low values 0.983 | locus YCL061C, strain MRC1 (second series), hits give low values 1.01 | locus YDR150W, strain NUM1, hits give low values 1.01 | locus YDR363W, strain ESC2, hits give low values 0.984 | locus YER002W, strain NOP16, hits give low values 1.02 | locus YJR075W, strain HOC1, hits give low values 1.01 | locus YMR307W, strain GAS1, hits give low values 1.01 | locus YNL153C, strain GIM3, hits give low values 0.914 | locus YNL175C, strain NOP13, hits give low values 0.972 | locus YNL197C, strain WHI3, hits give low values 0.979 | locus YNL224C, strain SQS1, hits give low values 0.996 | locus YNL322C, strain KRE1, hits give low values 1 | locus YOR083W, strain WHI5 (second series), hits give low values 0.967
